# High-throughput results deposited in PubChem by several laboratories.
# In the library only some 4.3% were active in any assay of this set; here they are far more common.
# ADAM10 inh: inhibitors of human ADAM10; O14672; recombinant ADAM10, EDANS/DABCYL FRET peptide cleavage, 3 h; inhibition, % at 7 µM; hit rate 0.62% among 370,000; AID 720582;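 active = inhibition above a per-campaign cutoff equal to the mean of compounds falling between control-based bounds plus 3 SD, cut at about 20% in these data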;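 note: 0% = DMSO wells while the 100% control is not disclosed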
# GRIN3A LBD mod: NR3A (human) ligand-binding domain modulation. NR3A LBD differential scanning fluorimetry, Tm shift; 0% = protein alone, 100% = glycine-bound protein. Tm shift relative to glycine control, % at 25 µM. hit rate 2.5% among 340,000. AID 1259313;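 active = melting temperature shift of at least 10% of the positive control shift, at one fixed dose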
# FAS-TE inh: inhibitors of human fatty acid synthase thioesterase domain; AID 602261; hit rate 0.67% among 360,000; recombinant FAS-TE, OMFH fluorogenic substrate, fluorescence endpoint; inhibition, % at 15 µM;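 active = compounds whose normalised, plate-corrected inhibition of enzyme fluorescence in the single-dose primary screen is 50% or more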;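 note: 0% = DMSO with enzyme and 100% = substrate without enzyme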
# HGIII-sPLA2 inh: Inhibits HGIII-sPLA2 liposome hydrolysis, primary screen | Q9NZ20 | QFRET BODIPY PC-A2 liposome hydrolysis, fluorescence | inhibition, % at 12.2 µM | hit rate 0.56% among 370,000;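 active = inhibition above mean plus 3 SD of compounds lying within the high and low control bounds, cut at about 19% in these data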;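 note: 0% = median of test compound wells and 100% = no enzyme DMSO wells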
# Target sequence (Q9NZ20 whole entry, looked up): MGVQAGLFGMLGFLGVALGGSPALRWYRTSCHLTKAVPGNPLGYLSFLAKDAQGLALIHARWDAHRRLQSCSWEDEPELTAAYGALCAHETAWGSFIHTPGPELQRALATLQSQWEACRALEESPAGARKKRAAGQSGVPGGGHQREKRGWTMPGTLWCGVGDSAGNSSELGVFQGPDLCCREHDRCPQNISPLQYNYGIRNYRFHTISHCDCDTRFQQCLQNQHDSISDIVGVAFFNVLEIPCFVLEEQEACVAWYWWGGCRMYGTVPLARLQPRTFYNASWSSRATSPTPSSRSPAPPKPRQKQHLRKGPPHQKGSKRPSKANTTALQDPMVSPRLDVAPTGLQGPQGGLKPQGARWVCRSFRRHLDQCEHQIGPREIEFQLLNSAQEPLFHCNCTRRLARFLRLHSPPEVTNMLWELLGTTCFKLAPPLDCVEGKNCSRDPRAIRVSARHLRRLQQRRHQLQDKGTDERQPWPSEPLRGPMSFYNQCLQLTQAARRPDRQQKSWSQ
# ADAM17 inh: ADAM17 inhibition, QFRET primary screen. P78536. recombinant ADAM17, EDANS/DABCYL FRET peptide cleavage. inhibition, % at 6.95 µM. hit rate 0.83% among 370,000;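 active = inhibition above the mean of compounds lying between control limits plus 3 SD, set per campaign, cut at about 8.5% in these data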;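 note: 0% = DMSO-only wells as the low control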
# ADAM10 counter: counter-screen for ADAM17 exosite inhibitors: inhibitors of human ADAM10; recombinant ADAM10, EDANS/DABCYL FRET peptide cleavage, 3 h; shares compounds with ADAM17 inh; hit rate 47% among 2,900; inhibition, % at 6.95 µM;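 active = mean inhibition over the triplicate runs exceeds the activity threshold set in the earlier primary screen, cut at about 20% in these data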;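 note: 0% = DMSO wells and 100% = marimastat wells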
# ADAM17 confirm: human ADAM17 inhibition, confirmation; shares compounds with ADAM17 inh; recombinant ADAM17, EDANS/DABCYL QFRET peptide cleavage; inhibition, % at 6.95 µM; hit rate 65% among 2,900; AID 743257;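 active = mean inhibition across replicates above the hit cutoff set in the primary screen, cut at about 8.5% in these data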;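 note: 0% = DMSO wells and 100% = marimastat wells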
# * = called active by the depositor; i = inactive; · = no result shown.
SMILES,ADAM10 inh,GRIN3A LBD mod,FAS-TE inh,HGIII-sPLA2 inh,ADAM17 inh,ADAM10 counter,ADAM17 confirm
COc1ccc(C2(C)NC(=O)N(CC(=O)Nc3ccc4c(c3)OCO4)C2=O)cc1OC (configuration not stated),12,-2,-7,-5,11*,13,9.0*
CCC/C=C/c1ccc(CN2C(C(C)C)C(=O)N(Cc3cn(CCC4OCCO4)nn3)CCS2(=O)=O)cc1 (configuration not stated),12,·,13,-42,11*,30*,17*
CCCOc1ccc(F)cc1-c1cc(C(=O)NCc2cccc(C(F)(F)F)c2)[nH]n1,15,·,20,-3,9.7*,22*,15*
O=C(C(=O)N1CCN(C(=O)C2CCC2)CC1)c1cccc(C(F)(F)F)c1,1,·,·,-1,0,·,·
COc1cc2c(cc1OC)C(C)N(C(=O)c1c(C)noc1C)CC2 (configuration not stated),-3,1,-5,0,1,·,·
COc1ccc(CNc2oc(COc3ccc(Cl)cc3)nc2C#N)cc1,18,3,39,-26,11*,31*,16*
O=C(Nc1ccccc1)c1ccc(-c2ccccc2C(F)(F)F)o1,16,-3,31,-23,9.2*,15,9
O=C(CCCC(=O)OCC(=O)c1cccs1)Nc1ccc(Oc2ccccc2)cc1,9,-6,14,-59,8.9*,10,5
Cn1cccc1-c1cc(C(=O)N/N=C/c2ccc(F)cc2)[nH]n1,-1,9,-2,-17,-1,·,·
Cc1ccc(/C=N/NC(=O)C2CC(=O)N(c3ccccc3)C2)s1 (configuration not stated),4,-8,-11,6,10*,0,2
CSCCCNC(=O)c1oc(=O)c2ccccc2c1-c1ccc(C)cc1,-8,·,·,0,-3,·,·
COc1ccc(CCNC(=O)c2cc(-c3ccco3)nc3ccccc23)cc1,16,-2,·,10,9.5*,i,-271
CN(CC(=O)Nc1ccc(Cl)c(C(F)(F)F)c1)C(=O)c1ccc(OCC2CCCO2)cc1 (configuration not stated),13,-2,10,-22,8.7*,25*,9.7*
O=C(C1CCCN1S(=O)(=O)c1ccc(Br)s1)N1CCc2ccccc2C1 (configuration not stated),-2,·,·,-4,1,·,·
NCc1ccc(OCCCN2CCC(C(O)(C3=CCCC3)c3ccccc3)CC2)cc1 (configuration not stated),-15,·,·,-3,-6,·,·
CC(C)n1nccc1N(Cc1ccc(Br)cc1)S(=O)(=O)c1ccccc1,15,-1,25,8,3,·,·
O=C(CCCc1c[nH]c2ccccc12)Nc1ccc2ccccc2c1,8,24*,24,-95,10*,1,4
CC(C)C[C@H]1COc2cc(N3CCCC3)ccc2S(=O)(=O)N1C,7,·,·,-2,4,·,·
CCCCC1CCC(C(=O)N(CCOC)c2c(N)n(CC(C)C)c(=O)[nH]c2=O)CC1 (configuration not stated),-9,-2,-9,8,9.3*,3,4
C#CCNC(=O)C[C@H]1C[C@@]2(C(=O)OC)C(=C[C@H](C(C)(C)C)O[C@@H]2C)N(Cc2cccc3ccccc23)C1=O,7,·,·,-5,3,·,·
CCC(=O)N1CCc2cc(Br)c(S(=O)(=O)NCCCN(CC)Cc3ccccc3)cc21,-6,·,·,1,3,·,·
CCc1ccc(/C=C2/Sc3ccccc3N(CC(=O)NCC3CCCO3)C2=O)cc1 (configuration not stated),8,-7,9,-14,8.8*,15,6
O=C(NCc1cccc2ccccc12)C1CCCN(c2nc3ccccc3o2)C1 (configuration not stated),-1,·,·,-14,1,·,·
CCc1ccc(NC(=O)COC(=O)/C=C/c2ccco2)cc1,5,0,-2,-15,11*,2,4
Cc1cccnc1NC(=S)Nc1ncccc1C,6,-1,-6,2,-1,·,·
SMILES,ADAM10 inh,GRIN3A LBD mod,FAS-TE inh,HGIII-sPLA2 inh,ADAM17 inh,ADAM10 counter,ADAM17 confirm
Cc1cc(C)cc(NC(=O)NC2CCN(S(=O)(=O)c3ccc(F)cc3)CC2)c1,2,·,·,-1,1,·,·
CCCCCc1ccc(NC(=O)OCCCN2CCC3(CCC(c4ccccc4)CC3)C2=O)cc1 (configuration not stated),-14,·,·,19,-6,·,·
CCN(CC)S(=O)(=O)c1ccc(C(=O)OCn2nnc3ccccc3c2=O)cc1,12,0,18,-20,10*,7,5
C=CS(=O)(=O)N(C(=C)C(=O)OC)S(C)(=O)=O,-26,·,·,12,2,·,·
COC(=O)[C@@]12C[C@@H](CC(=O)NCc3cccc4ccccc34)C(=O)N(Cc3ccc4c(c3)OCO4)C1=CCC(C)(C)C2,18,·,·,-18,8.9*,20*,12*
CN(C)S(=O)(=O)c1ccc(NC(=O)COC(=O)CC2CC3CCC2C3)cc1 (configuration not stated),13,-7,40,-17,8.6*,20*,14*
O=C(NCc1ccco1)c1ccc2nc([C@@H]3O[C@H](CO)[C@H](O)[C@H](O)[C@H]3O)[nH]c2c1,-10,·,-9,8,-4,·,·
COCCOc1ccc(C(F)(F)F)cc1NC(=O)CN1C(=O)NC(C)(c2ccc3c(c2)OCO3)C1=O (configuration not stated),18,-8,30,-35,12*,19,12*
O=C(CSc1nc2cc(Cl)ccc2s1)Nc1cccc(S(=O)(=O)N2CCOCC2)c1,20,6,32,-36,11*,20*,10*
COC(=O)c1nn(-c2ccccc2)c(Sc2ccc(Br)cc2)c1/C=N/O,4,-1,-20,0,11*,11,4
O=C(CN1C(=O)NC(Cc2c[nH]c3ccccc23)C1=O)Nc1cccc(S(=O)(=O)N2CCCC2)c1 (configuration not stated),4,-4,5,-111,2,·,·
N#CC1(Cc2ccccc2Cl)c2ccccc2C=CN1C(=O)c1ccccc1 (configuration not stated),15,1,31,-14,11*,14,9.3*
CCN(CC)c1ccc(C=Nn2c(C)nnc2C)cc1,-28,·,·,10,-3,·,·
